Bioassay records (PubChem BioAssay)
BJeLR viability – kills HRASV12-expressing BJeLR cells. inhibition, % (no concentration beside the values). BJeLR (HRASV12) viability, CellTiter-Glo ATP luminescence, 48 h. 300,000 compounds, 0.17% hits; in the data active = inhibition above about 50%
MazEF act – increases E. coli MazEF RNase cleavage of RNA | 350,000 compounds, 0.32% hits | FAM/BHQ RNA-DNA oligo cleavage fluorescence, 5 h | activation, % at 20 µM; in the data active = activation above about 50%
Target sequence (P0AE70 whole entry, looked up): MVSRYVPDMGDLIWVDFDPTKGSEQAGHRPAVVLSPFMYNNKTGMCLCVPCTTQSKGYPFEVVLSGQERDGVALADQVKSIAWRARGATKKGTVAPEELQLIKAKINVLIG
PrP 5UTR inh – inhibition of PrP 5' UTR reporter expression. cell-based PrP 5' UTR mRNA reporter, plate reader. inhibition, % (test concentration not listed). 340,000 compounds, 0.35% hits. AID 488862; in the data active = inhibition above about 52%; also: 0 = median of the neutral control wells
PrPC surface inh – inhibitors of human cell surface prion protein PrPC; P04156; TR-FRET read-out; inhibition, % at 13.8 µM; 370,000 compounds, 0.43% hits; AID 720596; in the data active = inhibition above about 24%; also: 0% = median of the test wells and 100% = reference compound wells
PrP UTR cherry – prion 5' UTR mRNA inhibition, cherry-pick retest | inhibition, % at 2.5 µM | cell-based prion protein 5' UTR reporter, plate reader | AID 504592 | 1,100 compounds, 48% hits | shares compounds with PrP 5UTR inh; in the data active = inhibition above about 54%
Active calls of the source: *; u = inconclusive; x = no result given. Rows were chosen to be rich in hits. Some 1.1% of all compounds tested hit in one or more screens of this group.

SMILES	BJeLR viability	MazEF act	PrP 5UTR inh	PrPC surface inh	PrP UTR cherry
O=C1c2ccccc2C(O)(c2ncc[nH]2)N1C1CCCCC1 (stereo not drawn)	11	7	69*	-2	-17
Cc1ccc(C(=O)O/N=C(\N)c2ccccc2)c(Cl)c1	-6	-2	56*	-10	55*
Fc1cccc(/C=N/Nc2nc3ccccc3[nH]2)c1	5	5	x	-3	x
CCOc1ccc(OCC(=O)Nc2nccs2)cc1	36	-7	58*	x	37
CN(C(=O)COc1cc(=O)n(C)c2ccccc12)c1ccc(Cl)cc1	0	10	-16	-4	x
O=C(CSc1ccccc1)N1CCC(Oc2cccnc2)CC1	x	x	x	0	x
Cc1nc2c(-c3ccccc3)cnn2c(N)c1-c1ccccc1	5	2	65*	9	10
O=C(COC(=O)c1ccc[nH]c1=O)Nc1ccc(N2CCCCC2)cc1	x	6	62*	6	u
CC(C)(C)S(=O)(=O)N1C[C@@H]2CC(=O)C=C2[C@H]1CCO	x	x	x	15	x
COc1ccc(N=CC2=C(O)c3ccccc3C2=O)c(OC)c1	4	0	69*	-5	64*
COc1ccc(S(=O)(=O)Nc2ccccn2)cc1	-4	5	-14	-8	x
CCCCOCC(O)CCc1n[nH]c(=S)n1-c1ccccc1 (stereo not drawn)	-4	0	80*	0	5
CC(=O)C[C@H](O)CC(=O)[C@H]1OC(=O)[C@H](C)CCCCc2ccccc21	x	0	66*	-8	-7
CN(C)CCCNC(=O)c1ccc(Oc2ccccc2)cc1	-1	3	88*	4	-12
O=C(COc1ncnc2ccccc12)Nc1cccc(S(=O)(=O)N2CCOCC2)c1	9	11	-17	7	x
CCOc1ccc(NC(=O)c2cc(S(=O)(=O)N3CCOCC3)cn2C)cc1	-5	8	51*	10	28
CCCc1nc(SCC(=O)Nc2nccs2)c2ccccc2n1	-7	13	-5	20	x
COc1ccc(CNC(=O)c2cc(-c3ccccc3)c(N3CCOCC3)s2)cc1OC	x	x	x	6	x
O=C(N[C@H](C(=O)N1CCC[C@H]1C(=O)NCCc1ccccc1Cl)C1CCCCC1)C1CC1	x	x	x	2	x
CCCOc1ccccc1C1CC(=O)Nc2cc3c(cc21)OCCO3 (stereo not drawn)	26	0	70*	x	80*
Cn1c(=O)c2[nH]c(N=Nc3ccc(N)cc3N)nc2n(C)c1=O	0	9	71*	-3	-5
CCOC(=O)Cc1csc(NC(=O)c2cc(C)c(C)s2)n1	x	3	-13	22	x
CCOc1ccc(OCc2cccc(C(=O)N3CCOCC3)c2)cc1	0	-19	61*	9	70*
CN(C)c1ccc(NC(=S)c2ccccn2)cc1	13	1	83*	-5	80*
COC(=O)[C@]12C[C@H](CC(=O)NCCCCc3ccccc3)C(=O)N(Cc3ccccc3)C1=C[C@H](C1CCCC1)O[C@@H]2C	x	x	x	-1	x
SMILES	BJeLR viability	MazEF act	PrP 5UTR inh	PrPC surface inh	PrP UTR cherry
Cc1cccc(C)c1-n1nnnc1C1c2ccccc2OCC(=O)N1Cc1ccc(F)cc1 (stereo not drawn)	x	x	x	11	x
C[C@H]1CCC/C=C/[C@@H]2C[C@H](O)C[C@H]2[C@H](O)[C@H](S(=O)c2ccc(O)cc2)CC(=O)O1 (stereo partly drawn)	x	9	86*	89*	69*
Cc1ccc(-c2nc(-c3ccccn3)no2)cc1Cl	17	13	72*	0	64*
COc1ccc(Cn2c(-c3ccc(OC)cc3)nc3c(c(=O)c4ccccc4n3C)c2=O)cc1	5	x	x	x	x
C[C@@H](CO)NC(=O)c1[nH]cnc1C(=O)Nc1ccccc1	x	x	x	2	x
COC(=O)C1=C(C)N(Cc2ccccc2C(F)(F)F)C(=NCc2ccc3c(c2)OCO3)NC1c1ccc(C(F)(F)F)cc1 (stereo not drawn)	x	x	x	-8	x
COCc1cc(C)nc(SCc2ccc([N+](=O)[O-])cc2)c1C#N	-5	11	-25	0	x
CC(C)OCCCNC(=O)Cc1ccc(Br)cc1	1	4	83*	3	1
COC(=O)c1[nH]c2c(c1C)C(=O)CC(c1cccc(OC)c1)C2 (stereo not drawn)	43	-2	74*	7	88*
COc1ccc(/C=N\NC(=O)C2C(=O)NCC2c2ccccc2)cc1O (stereo not drawn)	5	3	71*	-1	-48
